Screening results as filed in PubChem.
Chronic BCR inh: inhibitors of chronic active B-cell receptor signaling | ABC-DLBCL IkBa-CBG/CBR reporter, luminescence ratio, 4 h | Potency, µM (doses to about 46.1 µM), for inactives: at the highest dose activity change, negative = inhibition, usual class: inhibitors | AID 493014 | actives 0.05% (n = 340,000); active = well fitted inhibition curve with a large enough effect in the signal ratio, with a control signal flat, not every such curve was filed as active; inconclusive = small, poorly fitted or top-dose-only effect, or effect the other way, or a change in a side signal; the % refers to the signal ratio;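 also: potency is read from the fitted curve at half-maximal effect; plate controls were basal doxycycline-induced cells for no effect and cells given 10 µM MG132 for full effect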
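Cell line TMD8 (human ABC DLBCL), stably expressing tet-inducible CBG68-IkBa fusion and CBR; IMDM/0.5% FBS; cpd up to 46 uM; dox induction, 4 h, 37C/5% CO2; dual luminescence; green/red ratio; MG132 control.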
Giardia killer: Giardia lamblia killing; Giardia lamblia trophozoite viability; activity change, % at 7.66 µM, hits read low; actives 0.15% (n = 340,000); AID 540267; in the data active = activity change below about -80%; inconclusive = between about -30% and that limit;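 also: parasites exposed to compound for two days anaerobically before the ATP read; % is scaled to controls: 0 for no effect and ±100 for the full control effect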
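Killing of trophozoites was scored by loss of ATP luminescence after a 48 hrs anaerobic exposure to compounds at 37 deg C, using 100 cells per well.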
RORg inh: inhibitors of mouse ROR gamma transcriptional activity | P51450 | Drosophila S2 Gal4-RORgamma UAS-luciferase reporter, 20 h | Potency, µM (series often up to 53.6 µM), inactives show at the top dose activity change, negative = inhibition, actives largely listed as inhibitors | actives 5.4% (n = 310,000); also: potency is read from the fitted curve at half-maximal effect; % is scaled to controls: 0 for no effect and ±100 for the full control effect; nearly all actives have a fitted effect of over 60% in size
Target sequence (P51450 whole entry, looked up, the tested form may be a part): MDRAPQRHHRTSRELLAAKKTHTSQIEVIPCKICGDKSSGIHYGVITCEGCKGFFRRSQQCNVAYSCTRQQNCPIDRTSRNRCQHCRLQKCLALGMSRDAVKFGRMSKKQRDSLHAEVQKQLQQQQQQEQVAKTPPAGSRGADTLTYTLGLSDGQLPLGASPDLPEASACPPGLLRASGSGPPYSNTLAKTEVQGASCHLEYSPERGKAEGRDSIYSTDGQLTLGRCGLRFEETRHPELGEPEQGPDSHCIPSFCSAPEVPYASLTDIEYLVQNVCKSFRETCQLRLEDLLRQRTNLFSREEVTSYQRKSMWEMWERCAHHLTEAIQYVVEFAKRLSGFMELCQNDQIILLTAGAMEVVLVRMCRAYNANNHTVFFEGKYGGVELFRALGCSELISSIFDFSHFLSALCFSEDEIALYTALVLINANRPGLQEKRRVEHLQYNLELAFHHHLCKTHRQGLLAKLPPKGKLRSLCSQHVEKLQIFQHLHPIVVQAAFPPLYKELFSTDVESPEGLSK
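A Gal4/UAS one-hybrid system in insect cells: metallothionein-promoter Gal4–ROR gamma fusion plus Photinus luciferase reporter. Copper sulfate 700 uM final, 20 hr ambient incubation, luminescent detection after 10 min with reagent.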
MCF10A rereplic: induces DNA re-replication in MCF 10a normal breast cells | MCF 10A DNA re-replication, Hoechst nuclear intensity, 48 h | actives 2.9% (n = 350,000) | Potency, µM (top dose mostly 46.1 µM), for the others: at the highest dose activity, positive = re-replication, most hits filed as activators; also: potency is read from the fitted curve at half-maximal effect; % of control where 0% means no effect; nearly all actives have a fitted effect of over 50% in size
VP16 counter: inhibits Gal4-VP16 luciferase reporter, ROR gamma counter-screen; Drosophila S2 Gal4-VP16 UAS-luciferase, luminescence, 20 h; Potency, µM (highest dose often 53.6 µM), inactives show at the top dose activity, negative = inhibition, actives largely listed as inhibitors; actives 3.5% (n = 310,000); AID 2546;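 also: Gal4-VP16 expression switched on by copper sulfate through the metallothionein promoter; potency is read from the fitted curve at half-maximal effect; % is scaled to controls: 0 for no effect and ±100 for the full control effect; nearly all actives have a fitted effect of over 50% in size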
SW480 rerep: DNA re-replication induction in SW480 cells. SW480 DNA re-replication, Hoechst DNA content imaging, 48 h. actives 1.8% (n = 340,000). Potency, µM (doses to about 46.1 µM), for the others: at the highest dose re-replication activation, usual class: activators; also: potency is read from the fitted curve at half-maximal effect; % of control where 0% means no effect; nearly all actives have a fitted effect of over 55% in size
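Per well, 250 cells were exposed to pinned compound for 48 hr. Nuclear DNA was visualised with Hoechst (40 min, 37 C) and total object intensity recorded by fluorescence scanning.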
* marks the source's active call; other numbers are inactive results; ? = inconclusive; . = no result given; ! = not active in a repeat; [ ] = another dose, or the depositor's remark. Most compounds without a hit are left out; they make up all but 8.3% or so of the library. Unless noted, calls follow the shape of the dose curve; as a rule, active = well fitted curve in the direction sought with a large enough effect; inconclusive = small, poorly fitted or top-dose-only effect, or another doubt; inactive = no such curve, though single readings can be large; an effect the other way counts as inactive or inconclusive.

SMILES	Chronic BCR inh	Giardia killer	RORg inh	MCF10A rereplic	VP16 counter	SW480 rerep
O=C1N/C(=C\c2ccccc2)c2ccccc21	?	-16.5	-0.6%[0.365 µM]	18.4µM*	.	?
CCN(c1ccccc1)S(=O)(=O)c1cc(C(=O)Nc2ccccc2Cl)ccc1F	9.6%	16.0	34.8%	19.5%	?	?
Cc1ccc(C(=O)CSC2=C(C#N)C(c3ccco3)C3=C(CCCC3=O)N2)cc1 (stereo not drawn)	?	13.4	31.6%	8.2µM*	-3.1%	5.8µM*
N#CC(=C=[N-])c1nc2ccccc2nc1-[n+]1cccc(NC(=O)c2ccccc2)c1	2.6%	-5.3	5.01µM*!	-1.5%	?	-39.1%
CCN(CC)S(=O)(=O)c1ccc(N2CCOCC2)c(NC(=O)c2cccc3ccccc23)c1	-10.5%	-10.1	12.3%	2.6%	2.8%	5.2%
COC(=O)c1cc(S(=O)(=O)N2CCN(c3cccc(OC)c3)CC2)cn1C	1.4%	-13.5	-13.6%	-28.3%	5.2%	3.1%
CCOC(=O)Cc1cc(=O)n2[nH]c(C)c(-c3ccccc3)c2n1	?	11.1	12.6µM*	?	?	3.4%
O=C(N/N=C/c1ccc[nH]1)c1ccc(O)cc1	?	-3.2	8.91µM*	3.4%	?	-2.8%
Cc1cc(C)c2nc(NC(=O)c3cc(C)on3)sc2c1	?	-3.3	4.47µM*	1.4%	?	-7.7%
COCCn1c(=O)c(C)nc2cnc(N3CCNCC3)nc21	.	.	-1.9%	.	-19.2%	.
C/C(=N/NC(=O)C1CCCC1)c1ccc(NC(=O)C(F)(F)F)cc1	-0.5%	.	8.7%	.	11.3%	.
COc1ccc(C2=NN(C(=O)c3ccccc3)C(c3ccc(OC)c(OC)c3)C2)c(OC(C)=O)c1 (stereo not drawn)	?	.	8.7%	.	1.6%	.
CCOC(=O)c1sc(N/N=C/c2ccc(N(C)C)cc2)nc1C	4.7%	6.8	?	?	11.2µM*	?
Cc1nc2c3ccccc3nc(NNC(=O)CCC(=O)NCCC(C)C)n2n1	5.2%	-21.2	-4.1%	3.1%	3.0%	2.3%
Cc1cc([N+](=O)[O-])c(C)cc1-c1ccc(/C=N/NC(=O)c2cccnc2)o1	-2.5%	-14.0	8.91µM*	10.0%	?	4.5%
O=C(O)c1sc2cc(C(F)(F)F)cnc2c1-c1ccccc1	0.5%	12.4	-14.0%	5.5%	1.1%	-5.6%
COc1ccccc1N1CCN(C(=O)c2ccc([N+](=O)[O-])s2)CC1	2.1%	?	7.94µM*	-4.6%	-9.0%	?
N#CCCC(CCC#N)(CCC#N)c1cc[n+](CCc2ccccn2)cc1	3.7%	-15.9	.	-14.8%	.	-5.7%
Nc1ccccc1C#CC(=O)c1ccccc1	?	14.1	7.08µM*	8.2µM*	7.08µM*	?
CN(C)c1ccc(/C=N/NC(=O)CNC(=O)/C=C/c2ccco2)cc1	-3.9%	2.8	?	?	19.1%	-2.5%
C=CC(=O)N1c2ccccc2Sc2ccc(NC(=O)OCC)cc21	.	33.7	.	6.51µM*	.	?
Cc1cc(C)nc(N/N=C/c2ccc3c(c2)OCCO3)n1	?	-11.9	?	-2.3%	-17.9%	-14.4%
COc1ccc(/C=C2\C(=O)NC(=O)c3ccccc32)cc1OC	.	-2.7	.	?	.	?
CCN1CCN(CCCNC(=O)CCC(=O)N2CCOc3ccc(Cl)cc32)CC1	-8.4%	11.9	-34.5%	2.5%	7.0%	-18.5%
CC(=O)c1cccc(NC(=O)c2ccc([N+](=O)[O-])o2)c1	.	-87.6*	.	4.11µM*	.	?
SMILES	Chronic BCR inh	Giardia killer	RORg inh	MCF10A rereplic	VP16 counter	SW480 rerep
CCOC(=O)c1ccccc1NC(=O)Cn1c(-c2nonc2N)nc2ccccc21	?	0.8	?	0.461µM*	?	0.92µM*
Oc1c(CN2CCCC(C(F)(F)F)C2)cc(Cl)c2ccccc12 (stereo not drawn)	?	-5.5	-20.1%	?	1.6%	4.6%
CN(C)N1C(=O)CC(N2CCCCC2)C1=O (stereo not drawn)	-2.0%	-9.9	?	?	-14.9%	-2.4%
CC(C)c1ccc(N2C=Nc3ccc(C(C)C)cc3C2)cc1	?	-9.5	7.94µM*	?	?	7.3%
O=C(CCCCCn1c(=S)[nH]c2ccc(N3CCOCC3)cc2c1=O)NCc1ccccc1Cl	-14.7%	-0.8	-44.2%	18.4µM*	2.8%	?
COc1ccc(CCC(=O)Nc2ccc(C(=O)c3ccncc3)cc2)cc1	-8.5%	5.7	6.5%	-0.4%	0.5%	-2.0%
Cc1cccc(NC(=O)NC2(C(=O)NCc3ccco3)CCCCC2)c1	-1.4%	-11.7	-1.8%	-7.5%	0.2%	-8.7%
Cc1ccc(C(=O)CC(=O)c2ccc(C(C)(C)C)cc2)cc1	3.4%	-15.5	?	9.3%	?	3.7%
COc1cccc(-c2cc(=O)c3cc(NC(=O)c4ccccc4)ccc3[nH]2)c1	-0.2%	-28.9	?	5.8µM*	-15.2%	2.91µM*
CC(C)c1nnc(NC(=O)CCS(=O)(=O)c2ccccc2)s1	?	-10.9	9.8%	?	-15.9%	29.7%
COc1ccc(NC(=O)c2ccc(Br)o2)cc1	-0.4%	-4.4	-20.0%	-6.9%	-4.8%	-9.4%
COc1ccc(C(=O)Cn2c(C(=O)/C=C/c3ccccc3)nc3ccccc32)cc1	?	-13.7	3.98µM*	?	?	?
O=C(/C=C/Nc1cccc(F)c1)c1ccco1	?	2.1	?	-2.4%	?	0.8%
CCOC(=O)Cc1c(C)nc2c(-c3cccc(Br)c3)c[nH]n2c1=O	2.4%	-1.9	4.47µM*	7.31µM*	14.1µM*	18.4µM*
CC(=O)Nc1ccc(NC(=O)C(C)OC(=O)CCCOc2ccc(Cl)c(C)c2)cc1 (stereo not drawn)	13.1%	-1.9	-37.1%	0.1%	-23.9%	-2.3%
COc1ccc(NCC(=O)Nc2ccc(Br)cc2F)c(OC)c1	?	-1.3	42.0%	?	5.5%	6.51µM*
COc1ccccc1CN(C)CC(=O)Nc1ccccc1-c1ccccc1	8.3%	8.0	2.2%	?	5.3%	1.3%
Cc1ccc2cc(/C=N/NC(=O)c3ccccc3[N+](=O)[O-])c(Cl)nc2c1	15.6%	-12.1	-16.4%	-1.6%	-10.4%	-1.4%
COc1ccccc1CNC(=O)[C@H](CCSC)NC(=O)[C@@H]1Cc2ccccc2CN1	-14.0%	-0.4	22.6%	16.1%	-4.5%	7.31µM*
Nc1nonc1-n1nnc(C(=O)N/N=C/c2cccs2)c1-c1ccc2c(c1)OCO2	3.4%	-11.2	7.94µM*	0.7%	10µM*	29.8%
